Screening data deposited in PubChem BioAssay by National Center for Advancing Translational Sciences (NCATS).
FLuc modulator = inhibits or activates purified firefly luciferase, miR-21 counter-screen; purified FLuc, Km substrates, luminescence inhibition; AID 588342; hit rate 6.9% among 360,000; P08659; Potency, µM (titrated, usually from 57.5 µM), hits mostly inhibitors; also: nearly all actives have a fitted effect of over 55% in size
Target sequence (P08659 whole entry, looked up): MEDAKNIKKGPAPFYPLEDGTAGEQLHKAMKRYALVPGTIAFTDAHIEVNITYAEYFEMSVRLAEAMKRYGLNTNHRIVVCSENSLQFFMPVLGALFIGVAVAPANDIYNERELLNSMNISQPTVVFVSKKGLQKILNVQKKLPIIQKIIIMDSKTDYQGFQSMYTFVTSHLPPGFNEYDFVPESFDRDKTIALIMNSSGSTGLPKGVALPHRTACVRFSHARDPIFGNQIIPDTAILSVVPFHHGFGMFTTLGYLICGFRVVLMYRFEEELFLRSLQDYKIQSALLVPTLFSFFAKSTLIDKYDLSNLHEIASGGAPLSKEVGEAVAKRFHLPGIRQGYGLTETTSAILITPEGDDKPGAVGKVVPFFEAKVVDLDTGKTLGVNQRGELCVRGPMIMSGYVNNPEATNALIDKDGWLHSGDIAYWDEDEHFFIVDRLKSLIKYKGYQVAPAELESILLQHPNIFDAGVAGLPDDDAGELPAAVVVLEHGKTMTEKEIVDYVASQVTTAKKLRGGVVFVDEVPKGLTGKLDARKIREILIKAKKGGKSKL
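Purified P. pyralis luciferase, 10 nM final, with Km-level 10 uM D-luciferin and 10 uM ATP in 50 mM Tris acetate pH 7.5, 10 mM Mg acetate, 0.01% Tween-20, 0.05% BSA; 6-point qHTS titration about 60 µM downward; luminescence read.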
SMN2 splice enh = SMN2 splice variant enhancement; HEK293 SMN2-luciferase splicing reporter, luminescence, 30-36 h; Potency, µM (highest dose often 46.1 µM), hits mostly activators; hit rate 2.8% among 210,000; AID 1458; also: nearly all actives have a fitted effect of over 55% in size
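HEK293 cells carry an SMN2 […]–luciferase reporter in which exon 7 inclusion puts luciferase in frame. Cells were plated 10-12 h before compound addition, then incubated 30-36 h at 37C. ONE-Glo luminescence was read; sodium butyrate at 4.5 mM final served as control.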
ELG1 genotox = inducers of genotoxicity in HEK293T ELG1-luciferase cells. HEK293T ELG1-luciferase reporter, luminescence, 16 h. Potency, µM (highest dose often 46 µM), usual class: activators. hit rate 1.3% among 330,000. AID 504466; also: nearly all actives have a fitted effect of over 60% in size
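DMSO vehicle served as control against compound-treated ELG1-luciferase HEK293T cells; exposure lasted 16 hr at 37 °C and 5% CO2, followed by ONE-Glo luminescence detection after 30 min.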
ELG1 repair inh = ELG1-dependent DNA repair inhibition; HEK293T ELG1-luciferase reporter, luminescence, 16 h; DNA damage induced by 5-fluorouridine; AID 504467; hit rate 2.3% among 330,000; Potency, µM (top dose mostly 46.1 µM), hits mostly inhibitors; also: nearly all actives have a fitted effect of over 55% in size
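Step one: seed 2,000 cells per well. Step two: pin-transfer compound or DMSO alongside 5-fluorouridine. Step three: incubate 16 hr, 37 °C, 5% CO2. Step four: add ONE-Glo, wait 30 min, read luminescence.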
NPC1 promoter act = activates the NPC1 promoter. Huh7 NPC1 promoter luciferase reporter, 24 h. hit rate 2.4% among 320,000. Potency, µM (top dose mostly 9.22 µM), most hits filed as activators; also: nearly all actives have a fitted effect of over 60% in size
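Luminescence read-out of NPC1 promoter-driven luciferase in stably transfected Huh7 cells; compounds delivered in DMSO and left 24 h at 37C, 5% CO2, qHTS titration format.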
Rab9 prom act = Rab9 promoter activation; hit rate 2.8% among 320,000; Potency, µM (doses to about 9.22 µM), usual class: activators; Huh7 Rab9 promoter-luciferase reporter, luminescence, 24 h; also: nearly all actives have a fitted effect of over 60% in size
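Promoter activation is measured as luciferase luminescence in Huh7 cells stably transfected with a Rab9 promoter–luciferase construct, following 24 h compound exposure at 37 °C and 10 min reagent incubation at ambient temperature.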
Numbers stand for hits; 0 = inactive; ? = inconclusive; - = no result shown; [ ] = dose if it differs, or a comment. Most compounds without a hit are left out; they make up all but 9.4% or so of the library. Calls follow the shape of the dose curve; as a rule, active = well fitted curve in the direction sought with a large enough effect; inconclusive = small, poorly fitted or top-dose-only effect, or another doubt; inactive = no such curve, though single readings can be large; an effect the other way counts as inactive or inconclusive.

SMILES | FLuc modulator | SMN2 splice enh | ELG1 genotox | ELG1 repair inh | NPC1 promoter act | Rab9 prom act
CCOc1ccc(NC(=O)Cn2c(=O)n(Cc3ccccc3)c(=O)c3sc4ccccc4c32)cc1 | 0 | 0 | - | - | - | -
COC(=O)CCC(NC(=O)c1cc(-c2ccc3c(c2)OCCO3)oc1C)C(=O)OC (stereo not drawn) | 16.9µM | 0 | 0 | 0 | 0 | 0
Nc1[nH]c(=S)[nH]c(=O)c1N=Nc1c(Br)cc(S(N)(=O)=O)cc1Br | - | 0[9.22 µM] | - | - | - | -
COc1ccccc1CNC(=O)c1ccc(N2Cc3cccc(OC)c3Oc3ncccc32)s1 | 0 | - | - | - | - | -
CC(C)(C)CC(=O)Nc1ccc(Nc2ccccc2)cc1 | 12µM | 0 | 0 | ? | 0 | 3.2µM
O=C(Nc1cccc(C(F)(F)F)c1)C1CCCN(S(=O)(=O)c2cccc3nonc23)C1 (stereo not drawn) | 0 | 0 | - | - | - | -
COc1ccc(CNC(=O)c2oc3c(c2C)-c2nn(Cc4ccc(Cl)cc4)cc2CC3)cc1 | 0 | - | - | - | - | -
Cc1ccc(NC(=O)CC2Nc3ccccc3NC2=O)cc1Cl (stereo not drawn) | 23.9µM | 0 | ? | ? | 0 | 0
CC(=O)c1ccccc1C(=O)N1CCCC(CCC(=O)N2CCN(c3ccccn3)CC2)C1 (stereo not drawn) | 0 | - | 0 | 23.1µM | 0 | 0
N#Cc1ccccc1Cn1c(=O)n(CCCC(=O)NCc2ccccc2Cl)c(=O)c2ccccc21 | 0 | 0 | - | - | - | -
CCOC(=O)c1cccc(NC(=O)Nc2ccc3c(c2)N(C)C(=O)c2ccccc2S3)c1 | 0 | - | - | - | - | -
Cc1ccc(Cl)cc1N1CCN(C(c2ccc(F)cc2)c2nnc(-c3ccccc3)o2)CC1 (stereo not drawn) | 0 | 0 | - | - | - | -
O=C(Nc1ccc2nc3n(c(=O)c2c1)CCCC3)c1ccccc1F | ? | - | 0 | ? | 0 | 0
CC1CCC(NC(=O)C2COc3ccccc3O2)CC1 (stereo not drawn) | 0 | - | 14.6µM | ? | 0 | 0
O=C(c1cc(-c2ccncc2)nc2ccc(Br)cc12)N1CCN(Cc2ccc3c(c2)OCO3)CC1 | 0 | 0 | 0 | ? | 0 | 0
Cc1cc(C)c(-c2nc3ccccc3s2)[nH]1 | 4.78µM | - | ? | ? | 0 | 0
O=C(Nc1cccnc1)C1COc2ccccc2O1 (stereo not drawn) | 0 | 0 | 0 | 0 | 0 | 0
O=C(/C=C/Nc1ccccc1C(=O)O)c1cccs1 | 3.38µM | 11.2µM | 16.4µM | ? | 1.41µM | 1µM
CC(/C=N/NC(=O)Cc1cccs1)=C\c1ccco1 | ? | 0 | 0 | ? | ? | ?
N#Cc1ccc(/C=N/NC(=O)c2ccccc2F)cc1 | ? | ? | ? | ? | 0 | 0
CCc1ccc(C(=O)c2cnc3ccc(F)cc3c2S(=O)(=O)c2ccccc2)cc1 | 0 | 0 | - | - | - | -
CCCCOC(=O)Nc1ccc(C(C)C)cc1 | 9.5µM | 14µM | ? | ? | ? | ?
COc1ccc(/C=C/C(=O)Nc2cccnc2Cl)cc1 | 5.4µM | - | 9.2µM | ? | 2µM | 2.5µM
Cc1ccc(OCn2c(=O)sc3ccccc32)cc1 | 23.9µM | ? | 16.4µM | ? | ? | ?
CC(C)(C)c1cc2nc3c(c(=O)n2[nH]1)CN(Cc1ccccc1)C3=O | 0 | - | 0 | 0 | 0 | 0
SMILES | FLuc modulator | SMN2 splice enh | ELG1 genotox | ELG1 repair inh | NPC1 promoter act | Rab9 prom act
O=C(Nc1cccc(O)c1)c1noc2c1CCc1ccccc1-2 | 0.477µM | ? | 1.16µM | ? | ? | ?
COc1ccc(OCC(=O)N2CCN(C(=O)c3ccc(OC)cc3)CC2)cc1 | 0 | 0 | - | - | - | -
CCOc1ccc(C(=O)c2cccs2)cc1 | 17µM | 0 | ? | ? | ? | ?
COc1ccc2cc(CNc3ccc(C)cc3)c(=O)n(CC(=O)Nc3ccc(OC)c(Cl)c3)c2c1 | 0 | - | - | - | - | -
O=C(O)c1ccc(NC(=S)NC(=O)c2ccc(-c3ccc(Br)cc3)o2)cc1 | 0 | - | 0 | 0 | 0 | 0
CSCC[C@H](NC(=O)[C@H](Cc1ccccc1)NC[C@@H](NC[C@@H](N)CS)C(C)C)C(=O)O | - | 0 | - | - | - | -
